According to PubChem BioAssay (Tox21):
Several values for one entry are separate records, joined by “and”; a condition that tells them apart may be missing. Equal values may be shown once. Results filed as inconclusive are left out. Some compounds were tested as several samples or in several runs, with calls that do not always agree. Activity calls are given as the source filed them. Unless noted, the call rests on the fitted dose curve; in most records, active means well fitted curve in the direction sought with a large enough effect in the repeat runs; inconclusive means weak or mixed curves; inactive means no such curve, though single readings can be large; an effect the other way counts as inactive or inconclusive.

What was measured:
[1] = A CellTox Green Cytotoxicity Assay to monitor cytotoxicity in HEK293 cells - 32 hour (AID 1224881); further: nearly all actives have a fitted effect of over 40% in size
In short: (§1)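 Seeding of HEK293 cells together with cytotoxicity dye preceded a 5 h incubation at 37 C/5% CO2. Test compounds in DMSO were then added and fluorescence monitored across 40 h.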

[2] = A CellTox Green Cytotoxicity Assay to monitor cytotoxicity in HepG2 cells - 0 hour (AID 1224882); further: nearly all actives have a fitted effect of over 35% in size
In short: (§2)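 Nonlytic assay: viable cells exclude the dye, so fluorescence scales with cell death. HepG2 at 600 cells/well, compounds added after 5 h, signal read across 40 h.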

[3] = A CellTox Green Cytotoxicity Assay to monitor cytotoxicity in HepG2 cells - 32 hour (AID 1224883); further: nearly all actives have a fitted effect of over 50% in size; further: potency means the concentration at half of the fitted maximal effect
In short: as §2

[4] = A CellTox Green Cytotoxicity Assay to monitor cytotoxicity in HEK293 cells - 8 hour (AID 1224884); further: nearly all actives have a fitted effect of over 35% in size
In short: as §1

[5] = qHTS RealTime-Glo MT Cell Viability Assay in HepG2 cells - 16 hour (AID 1224885); further: nearly all actives have a fitted effect of over 50% in size
In short: (§3)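 Real-time, nonlytic viability: 600 HepG2 cells/well mixed with NanoLuc enzyme plus prosubstrate; 5 h settle, compound (DMSO) added by pintool; luminescence monitored over 40 h at 37 C.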

[6] = qHTS RealTime-Glo MT Cell Viability Assay in HEK293 cells - 24 hour (AID 1224886); further: top concentration of the series differs between compounds; nearly all actives have a fitted effect of over 50% in size
In short: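 Cells + reagent dispensed (600 cells/well, HEK293) → 5 h at 37 C/5% CO2 → 23 nL compound in DMSO pinned → 40 h at 37 C → luminescence read at 0, 8, 16, 24, 32, 40 h.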

[7] = qHTS RealTime-Glo MT Cell Viability Assay in HEK293 cells - 8 hour (AID 1224887); further: top concentration of the series differs between compounds; nearly all actives have a fitted effect of over 50% in size
In short: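 Tox21 screen in HEK293 using RealTime-Glo MT chemistry, with cells and reagent co-dispensed. Luminescence proportional to viable cell number was captured at intervals during 40 h compound exposure at 37 C.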

[8] = A CellTox Green Cytotoxicity Assay to monitor cytotoxicity in HEK293 cells - 16 hour (AID 1224888); further: nearly all actives have a fitted effect of over 35% in size
In short: as §1

[9] = qHTS RealTime-Glo MT Cell Viability Assay in HepG2 cells - 0 hour (AID 1224889); further: nearly all actives have a fitted effect of over 50% in size
In short: as §3

[10] = A CellTox Green Cytotoxicity Assay to monitor cytotoxicity in HepG2 cells - 8 hour (AID 1224890); further: nearly all actives have a fitted effect of over 45% in size; further: potency means the concentration at half of the fitted maximal effect
In short: as §2

[11] = qHTS assay to identify small molecule antagonists of the estrogen receptor alpha (ER-alpha) signaling pathway using the BG1 cell line in the presence of 0.1 nM 17-beta-estradiol - cell viability counter screen (AID 1259241); further: nearly all actives have a fitted effect of over 40% in size
In short: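 VM7Luc4E2 cells (endogenous full-length ER-alpha, 4xERE-luciferase), cultured 5 days in charcoal-stripped serum, exposed to compounds with 0.1 nM 17beta-estradiol (final) for 22 hr at 37C. Viability read in same wells as live-cell protease fluorescence after 30 min.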

[12] = qHTS assay to identify small molecule antagonists of the androgen receptor (AR) signaling pathway using the MDA cell line in the presence of 0.5 nM R1881 - cell viability counter screen (AID 1259242); further: nearly all actives have a fitted effect of over 45% in size
In short: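 R1881 at 0.5 nM final stimulated MDA-kb2 cells during 16 hr compound treatment at 37C. Cytotoxicity read: CellTiter-Fluor fluorescence after 30 min.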

[13] = qHTS assay to identify small molecule phospholipidosis (PLD) inducers (AID 1259344; active means well fitted curve in the direction sought with a large enough effect; an effect the other way counts as inactive or inconclusive)
In short: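 Quantitative HTS in HepG2: compound plus LipidTOX Red dye for 24 h, paraformaldehyde fixation with Hoechst 33342, widefield high-content imaging; amiodarone as positive and DMSO as negative control.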

[14] = qHTS assay to identify small molecule HDAC inhibitors (AID 1259364); further: potency means the concentration at half of the fitted maximal effect;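 further: wild-type HCT-116 cells with endogenous class I/II HDAC activity; nearly all actives have a fitted effect of over 45% in size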
In short: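 Relative class I and II HDAC activity is taken from the luminogenic signal in HCT-116 cells, with compound exposure 2 hr and reagent development 30 min at room temperature.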

[15] = qHTS assay to identify small molecule HDAC inhibitors - cell viability counter screen (AID 1259365)
In short: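 Wild-type HCT-116 cells, 1,500/well, cultured overnight, then compound-treated 2 h at 37 C. Viability measured as ATP luminescence with CellTiter-Glo after 30 min at room temperature.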

[16] = qHTS assay to identify small molecule agonists of the sonic hedgehog signaling (Shh) pathway - cell viability counter screen (AID 1259366); further: nearly all actives have a fitted effect of over 50% in size; further: potency means the concentration at half of the fitted maximal effect
In short: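 NIH/3T3-derived Gli1-Luc reporter cells, 2,000 per well, received compound after 4 h and were treated about 23 h at 37C. Viability measured in the same wells by CellTiter-Fluor fluorescence after 1 h.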

[17] = qHTS assay to identify small molecule antagonists of the sonic hedgehog signaling (Shh) pathway - cell viability counter screen (AID 1259367); further: nearly all actives have a fitted effect of over 55% in size; further: potency means the concentration at half of the fitted maximal effect
In short: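 Seed 3T3 Gli1-Luc cells at 2,000 per well; incubate 4 hr; add compound in DMSO, then conditioned medium; incubate at 37C with 5% CO2; add CellTiter-Fluor after 23 hr; read fluorescence 1 hr later.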

[18] = qHTS assay to identify small molecule agonists of the sonic hedgehog signaling (Shh) pathway (AID 1259368; calls by dose curve;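 further: NIH/3T3-derived 3T3Gli1-Luc cells carrying a stable Gli1-driven firefly luciferase reporter; series mostly up to about 92 µM; nearly all actives have a fitted effect of over 15% in size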)
In short: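 Mouse fibroblast (NIH/3T3) reporter cells with stably integrated Gli1-Luc were treated 24 hr with compound; firefly luciferase luminescence served as the read-out.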

[19] = target: Estrogen receptor (Homo sapiens) (UniProt P03372); test: qHTS assay to identify small molecule antagonists of the estrogen receptor alpha (ER-alpha) signaling pathway using the BG1 cell line in the presence of 0.1 nM 17-beta-estradiol (AID 1259244); further: nearly all actives have a fitted effect of over 50% in size
In short: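 VM7Luc4E2; 4xERE-luciferase; 0.1 nM E2 final; 22 h co-incubation, 37C; ONE-Glo luminescence after 30 min at room temperature.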

[20] = target: Androgen receptor (Homo sapiens) (UniProt P10275); test: qHTS assay to identify small molecule antagonists of the androgen receptor (AR) signaling pathway using the MDA cell line in the presence of 0.5 nM R1881 (AID 1259243); further: nearly all actives have a fitted effect of over 50% in size
In short: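 We exposed MDA-kb2 cells to compounds under 0.5 nM R1881 stimulation for 16 hr at 37C and quantified MMTV-driven luciferase by luminescence.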

Measured: Potency

Estrogen receptor (Homo sapiens), sequence (P03372 whole entry, looked up): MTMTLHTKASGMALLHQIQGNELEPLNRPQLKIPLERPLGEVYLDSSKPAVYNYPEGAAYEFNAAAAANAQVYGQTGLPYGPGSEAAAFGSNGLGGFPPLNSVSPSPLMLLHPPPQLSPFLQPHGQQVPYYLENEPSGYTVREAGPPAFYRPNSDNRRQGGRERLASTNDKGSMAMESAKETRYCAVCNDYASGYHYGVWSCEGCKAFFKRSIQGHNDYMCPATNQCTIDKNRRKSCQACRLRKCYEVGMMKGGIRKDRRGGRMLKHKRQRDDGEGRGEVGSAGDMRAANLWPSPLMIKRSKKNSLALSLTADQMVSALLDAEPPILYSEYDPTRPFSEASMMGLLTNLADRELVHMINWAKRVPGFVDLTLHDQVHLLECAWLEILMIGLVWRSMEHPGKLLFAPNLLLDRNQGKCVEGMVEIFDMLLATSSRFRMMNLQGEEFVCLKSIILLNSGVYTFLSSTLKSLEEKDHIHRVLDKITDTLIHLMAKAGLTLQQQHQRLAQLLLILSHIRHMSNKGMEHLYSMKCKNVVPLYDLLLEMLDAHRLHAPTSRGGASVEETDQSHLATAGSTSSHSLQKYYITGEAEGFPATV
Androgen receptor (Homo sapiens), sequence (P10275 whole entry, looked up): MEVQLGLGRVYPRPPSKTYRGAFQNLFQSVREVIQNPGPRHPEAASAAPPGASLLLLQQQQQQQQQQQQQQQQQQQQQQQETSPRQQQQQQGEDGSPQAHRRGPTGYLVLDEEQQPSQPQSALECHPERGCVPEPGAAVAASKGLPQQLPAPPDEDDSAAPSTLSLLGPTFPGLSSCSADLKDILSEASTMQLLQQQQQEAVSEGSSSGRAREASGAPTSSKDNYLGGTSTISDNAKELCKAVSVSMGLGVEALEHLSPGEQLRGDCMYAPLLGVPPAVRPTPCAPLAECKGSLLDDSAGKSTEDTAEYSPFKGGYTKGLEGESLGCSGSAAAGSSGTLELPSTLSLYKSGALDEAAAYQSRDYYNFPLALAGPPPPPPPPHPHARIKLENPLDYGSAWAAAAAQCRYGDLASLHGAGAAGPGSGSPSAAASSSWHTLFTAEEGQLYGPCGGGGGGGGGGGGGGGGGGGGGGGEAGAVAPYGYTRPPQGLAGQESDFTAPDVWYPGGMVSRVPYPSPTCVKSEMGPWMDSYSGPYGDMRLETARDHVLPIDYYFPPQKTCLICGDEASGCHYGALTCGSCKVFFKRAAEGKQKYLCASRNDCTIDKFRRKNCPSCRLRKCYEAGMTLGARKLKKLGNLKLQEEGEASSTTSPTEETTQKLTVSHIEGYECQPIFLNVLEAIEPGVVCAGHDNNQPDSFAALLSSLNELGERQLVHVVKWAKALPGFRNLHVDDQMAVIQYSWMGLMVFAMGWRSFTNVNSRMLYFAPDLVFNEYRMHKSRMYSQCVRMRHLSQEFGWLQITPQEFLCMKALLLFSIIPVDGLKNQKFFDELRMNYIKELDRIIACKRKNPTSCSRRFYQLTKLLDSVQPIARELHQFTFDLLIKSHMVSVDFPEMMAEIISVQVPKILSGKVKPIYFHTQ

Clc1cccc(Cl)c1NC1=NCCN1
not listed: [19] | [20]
inactive: all other assays above

O=c1c(O)c(-c2ccc(O)c(O)c2)oc2cc(O)cc(O)c12
active: [14] 27.3 µM and 24.5 µM and 11.9 µM | [16] 30.9 µM
48.6 µM (active) and inactive: [17]
not listed: [9] | [20]
inactive: all other assays above

CO[Si](CCCNCCN)(OC)OC
15.6 µM (active) and inactive: [17]
inactive and 49 µM (active): [3] | [10]
5.53 µM (active) and inactive: [16]
not listed: [13] | [19]
inactive: all other assays above

O=C1O[C@H]([C@H](O)CO)C(O)=C1O
not listed: [13] | [15] | [19] | [20]
inactive: all other assays above

COc1cc(NC(=O)CC(C)=O)c(OC)cc1Cl
not listed: [6] | [8] | [13] | [19] | [20]
inactive: all other assays above

CCCCCNCCCCC
not listed: [6] | [13] | [19] | [20]
inactive: all other assays above

OCC(O)CS (stereo not drawn)
not listed: [2] | [6] | [8] | [15] | [19]
inactive: all other assays above

CC(=O)OC[C@H]1O[C@@](COC(C)=O)(O[C@H]2O[C@H](COC(C)=O)[C@@H](OC(C)=O)[C@H](OC(C)=O)[C@H]2OC(C)=O)[C@@H](OC(C)=O)[C@@H]1OC(C)=O
not listed: [2] | [19] | [20]
inactive: all other assays above
